Compound activity as filed in PubChem BioAssay.
TEAD-YAP block: TEAD-YAP interaction inhibition; HEK-TIYL cells, TEAD-Gal4/YAP UAS-luciferase luminescence; inhibition, % at 9.12 µM; actives 1.4% (n = 640,000); AID 1259422; in the data active = inhibition above about 32%;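 note: 0% = median of test compound wells and 100% = reference inhibitor wells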
MITF primary: human MITF inhibition, primary screen. AlphaScreen MITF homodimerization, bead proximity signal. O75030. inhibition, % at 2.6 µM. actives 0.91% (n = 650,000); in the data active = inhibition above about 50%;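 note: 0% = vehicle wells with protein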
GPR151 activ: activators of human GPR151; Q8TDV0; PathHunter beta-arrestin GPR151 cells, luminescence; activation, % at 11.2 µM; actives 1% (n = 650,000); in the data active = activation above about 4.9%;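 note: 0% = median of compound wells and 100% = cells with positive control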
FBW7 act: human FBW7 E3 ligase activation, primary screen; normalized activity (activation), % at 26.1 µM; Q969H0; AlphaScreen FBW7–phospho-cyclin E peptide binding, activator screen; actives 0.13% (n = 650,000); AID 1259310; in the data active = normalized activity above about 1.9%;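 note: purified mutant Fbw7 with reduced substrate affinity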
Target sequence (Q969H0 whole entry, looked up): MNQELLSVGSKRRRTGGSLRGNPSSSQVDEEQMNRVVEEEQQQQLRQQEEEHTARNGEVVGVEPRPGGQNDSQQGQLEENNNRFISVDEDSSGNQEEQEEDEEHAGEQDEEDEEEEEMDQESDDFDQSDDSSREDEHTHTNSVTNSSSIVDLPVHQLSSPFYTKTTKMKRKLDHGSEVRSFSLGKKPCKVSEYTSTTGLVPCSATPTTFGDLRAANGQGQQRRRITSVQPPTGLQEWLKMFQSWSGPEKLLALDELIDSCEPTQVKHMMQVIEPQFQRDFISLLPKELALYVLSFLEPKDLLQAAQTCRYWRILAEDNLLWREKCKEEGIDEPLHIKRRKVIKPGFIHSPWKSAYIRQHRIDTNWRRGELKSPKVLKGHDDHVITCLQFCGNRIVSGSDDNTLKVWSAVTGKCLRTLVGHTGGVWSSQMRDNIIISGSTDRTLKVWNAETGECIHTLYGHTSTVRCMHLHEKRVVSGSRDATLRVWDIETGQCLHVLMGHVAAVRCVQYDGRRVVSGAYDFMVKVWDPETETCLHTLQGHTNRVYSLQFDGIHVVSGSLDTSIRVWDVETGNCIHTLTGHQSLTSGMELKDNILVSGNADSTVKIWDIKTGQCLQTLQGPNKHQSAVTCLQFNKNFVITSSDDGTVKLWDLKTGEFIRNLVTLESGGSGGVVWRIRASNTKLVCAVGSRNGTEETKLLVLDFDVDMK
MITF confirm: confirmation of human MITF inhibitors; shares compounds with MITF primary; AlphaScreen MITF homodimerization, biotin/His-MITF beads; inhibition, % at 2.6 µM; actives 16% (n = 4,700); AID 1259372;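 active = inhibition above a cutoff derived from the DMSO control wells, cut at about 28% in these data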;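 note: 0% = MITF dimer wells with DMSO only; inhibitors lower the bead chemiluminescence by keeping MITF from dimerizing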
AS interf DR: counter-screen: compounds optically interfering with AlphaScreen | IC50, µM | shares compounds with MITF primary | AlphaScreen optical interference counterscreen, cell-free | actives 6% (n = 480); call rule not given here
AS interf ctr: AlphaScreen optical interference, counter-screen; LysRS AlphaScreen counterscreen, signal interference, triplicate; actives 7.6% (n = 4,700); inhibition, % at 2.6 µM; shares compounds with MITF primary;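 active = inhibition above a cutoff derived from the DMSO control wells, cut at about 30% in these data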
* marks the source's active call; other numbers are inactive results; · = not tested or not shown. Sampled rows, rich in hits. Any-hit rate of the full collection: about 3.5%.

SMILES	TEAD-YAP block	MITF primary	GPR151 activ	FBW7 act	MITF confirm	AS interf ctr	others
O=C(C1CCN(Cc2nc(-c3ccccn3)no2)CC1)N1CCCCC1	4	2	3	0	·	·
Cc1ccc(C(=O)Nc2ccc([N+](=O)[O-])cn2)o1	-32	80*	-4	0	69*	-9	AS interf DR=>6.5
CCN(CCN(C)C)Cc1ccc(Cl)cc1Cl	-6	56*	0	0	-5	-5
O=C(O)Cc1cc(=O)n(-c2ccccn2)[nH]1	-4	117*	-1	-1	118*	100*
Cn1cnnc1SCC(=O)NC1=NN=C(c2ccccc2)CS1	2	-2	0	-1	·	·
CCCN1CCC(N2CCN(c3ccc([N+](=O)[O-])cc3)CC2)CC1	-3	55*	0	0	11	18
COc1cc(-c2cnc3ccc(NCc4cccc(Cl)c4)nn23)ccc1O	8	9	-1	0	·	·
Nc1ncc(-c2cccc(CO)c2)nc1NCCCN1CCOCC1	4	9	1	0	·	·
CC1NC(=O)NC1CCCCCC(=O)OCN1C(=O)c2ccccc2C1=O (configuration not stated)	-4	119*	0	0	117*	99*
C=CCN1C(=O)NC(=O)/C(=C/C=C/c2ccco2)C1=O	9	26	2	0	·	·
Cc1cccc(CN2CCN(C3CCC(C)CC3)CC2)c1 (configuration not stated)	-15	55*	1	0	28*	18	AS interf DR=>5.5
COc1ccc(N2CCn3c(SCc4cccc(Cl)c4)nnc32)cc1	7	5	1	0	·	·
CCCNc1nc(-c2ccc(N3CCN(C)CC3)cc2)nc2c1ncn2-c1ccsc1	28	14	-3	0	·	·
CCCS(=O)(=O)N1CCN(Cc2nc3ccc(OC)cc3[nH]2)CC1	-10	66*	2	0	1	21
Cc1cc(NC2CCCCC2)nc(-c2ccccc2O)n1	-3	79*	-1	1	-16	-8
COc1ccc(S(=O)(=O)CCC(=O)N2CCN(c3cccc(C)c3C)CC2)cc1	0	63*	1	0	16	9
Clc1ccc(-c2cnn3c(NCCc4ccccn4)ccnc23)cc1	-52	13	1	0	·	·
COc1cccc(CN2CCN(Cc3ccc(OC)c(OC)c3OC)CC2)c1OC	-2	77*	0	0	11	14
Cc1nc(NCCNC(=O)Nc2cccc(C)c2C)cc(N2CCCC2)n1	-7	-7	1	0	·	·
COCCCNC(=S)NNC(=O)c1ccccn1	12	114*	1	-1	113*	100*
CC(Oc1ccc2c(C(F)(F)F)cc(=O)oc2c1)C(=O)NN (configuration not stated)	1	58*	4	0	44*	-4	AS interf DR=>6.6
O=C1CCCC2=C1C(c1cccs1)N(C(=O)c1ccccc1)c1ccccc1N2 (configuration not stated)	4	2	-1	0	·	·
CCCOc1ccc(C(=O)Nn2c(-c3cccc([N+](=O)[O-])c3)nc3ccccc3c2=O)cc1	-1	0	0	0	·	·
CC(=O)N1CCC(N(CCCN2CCOCC2)C(=S)Nc2ccc(C)cc2)CC1	-4	13	4	0	·	·
CCN(CC)C(=O)C1CCCN(Cc2ccc([N+](=O)[O-])o2)C1 (configuration not stated)	14	56*	1	0	4	9
SMILES	TEAD-YAP block	MITF primary	GPR151 activ	FBW7 act	MITF confirm	AS interf ctr	others
CCCCC[C@H](O)/C=C/[C@H]1C(=O)C[C@H](O)[C@@H]1C/C=C\CCCCC(=O)NCCCCCNC(=O)CCCC[C@@H]1SC[C@@H]2NC(=O)N[C@@H]21	·	124*	-1	·	123*	101*
CC(=O)Nc1ccc(-c2nc3ccc(C)cc3[nH]2)cc1	10	2	-3	0	·	·
O=C(c1ccccc1F)N(Cc1ccccc1)c1ccccn1	11	71*	0	0	8	18
COc1ccc(NC(=O)CN(c2ccc(OC)cc2OC)S(=O)(=O)c2ccccc2)cc1	-3	16	-2	0	·	·
O=C(CNCc1ccc2c(c1)OCO2)Nc1ccc(N2CCCC2)cc1	-1	62*	0	0	21	23
NC(=O)C(=O)N/N=C1\CCc2ccccc21	-2	5	0	0	·	·
O=C(OC1(C(F)(F)F)C(=O)Nc2cc3c(cc21)OCO3)c1ccc(Cl)nc1 (configuration not stated)	-3	81*	0	0	71*	-25	AS interf DR=>7.1
O=C(NCCC1CNc2ccccc21)C1CO1 (configuration not stated)	-6	7	0	0	·	·
COc1cc(CN2CCN(C(=O)c3cc(OC)c(OC)c(OC)c3)CC2)cc(OC)c1	4	55*	-1	0	4	12
O=C(O)/C=C/c1ccc([N+](=O)[O-])o1	4	60*	-1	0	64*	7	AS interf DR=>11
Cc1ccc(NC(=O)CSc2nnc(NC(=O)c3ccccc3[N+](=O)[O-])s2)cc1	-32	-17	-4	0	·	·
Cc1cc(C=C2C(=O)NC(=S)NC2=O)ccc1N1CCCC1	5	7	1	0	·	·
CC(=O)CCc1ccc(OCC(O)CNC2CCCc3ccccc32)cc1 (configuration not stated)	1	70*	1	0	-2	10
CC(C)CN1C(=O)C(=O)N(CC(=O)NC2CCCc3ccccc32)C1=O (configuration not stated)	-6	-11	0	0	·	·
C1=CCC(CN2CCN(C3CCCCC3)CC2)CC1 (configuration not stated)	-1	51*	0	0	12	16
c1cc2c(cc1CN1CCN(Cc3ccc4c(c3)OCO4)CC1)OCO2	2	70*	2	0	-1	3
COc1ccc(CSc2nsc(SCc3cccc(OC)c3)c2C#N)cc1	18	1	0	0	·	·
O=C(c1cccs1)N1CCN(c2ccc([N+](=O)[O-])cc2F)CC1	-1	62*	-1	0	3	-1
c1cc2c(cc1CNCC1CCCCC1)OCO2	-8	58*	-1	0	9	11
COC(=O)C1=C(C)N(c2cccc(OC)c2)C(=O)C1	3	-18	1	0	·	·
CCc1sc(C(=O)Nc2nc(C)cs2)cc1C	-35	3	-1	0	·	·
COc1ccc(CN2CCN(C(=O)c3ccccc3F)CC2)cc1Br	-3	54*	0	0	27	-10
O=C(O)c1cc(S(=O)(=O)Nc2ccc3cn[nH]c3c2)ccc1O	19	76*	-1	0	52*	21	AS interf DR=>7
c1cnc2c(CN3CCCCC3)cccc2c1	13	-1	3	0	·	·
O=C(Nc1ccc([N+](=O)[O-])cc1Cl)c1cc2ncc(Br)cn2n1	-4	6	-1	0	·	·
COc1ccc(CCN=C(C)C2=C(O)C(c3ccccc3)OC2=O)cc1OC (configuration not stated)	12	74*	-1	0	4	7
CCCNCC(O)COC(c1ccccc1)c1ccccc1 (configuration not stated)	-1	17	1	0	·	·
